What is called AC50 is the concentration giving half of the maximal activity seen.

The nature of experiment [1]: ATG_TAL_CIS: Attagene CIS-FACTORIAL HepG2 Assay for human TAL Basal Promoter (AID 2282966; active = hit-call score of the fitted dose curve at least 0.9, where 1 is the maximum; inactive = score below 0.9;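 note: background control endpoint measuring basal TAL promoter reporter mRNA not a specific factor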). The following applies: HepG2 Attagene cis-factorial TAL promoter reporter; actives raise or lower the signal. In a few lines:
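RT-PCR plus capillary electrophoresis quantifies reporter mRNA induction in transiently transfected HepG2 cells after 24 h chemical treatment. DMSO serves as negative control and baseline for bidirectional fitting.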

Experiment [2] can be described thus: ATG_TGFb_CIS: Attagene CIS-FACTORIAL HepG2 Assay for human Transforming Growth Factor (TGF) (AID 2282967; active = hit-call score of the fitted dose curve at least 0.9, where 1 is the maximum; inactive = score below 0.9). To be noted: HepG2 Attagene CIS TGFb reporter, mRNA transcription; actives raise or lower the signal. In outline:
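Bidirectional fitting relative to DMSO gave the endpoint. Underlying data: reporter mRNA from HepG2 cells carrying transiently transfected cis-regulated reporter constructs, harvested 24 h after dosing and analyzed by RT-PCR and capillary electrophoresis.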

The target of experiment [3] is Nuclear receptor subfamily 1 group I member 3 (Homo sapiens) (UniProt Q14994). The experiment can be described thus: ATG_CAR_TRANS: Attagene TRANS-FACTORIAL HepG2 Assay for human Constitutive Androstane Receptor (CAR) (AID 2282969).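 Note: activators raise reporter mRNA above DMSO so AC50 marks induction.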 The following applies: HepG2 Attagene TRANS-FACTORIAL CAR reporter. In outline: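 Readout is reporter mRNA induction, quantified by fluorescent primer extension and capillary electrophoresis after RT-PCR. Cells were HepG2 transiently carrying chimeric NR-Gal4 constructs with GAL4-UAS reporters, treated for 24 h; activity scored upward from DMSO.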
Sequence of Nuclear receptor subfamily 1 group I member 3 (Homo sapiens) (Q14994 whole entry, looked up, the tested form may be a part): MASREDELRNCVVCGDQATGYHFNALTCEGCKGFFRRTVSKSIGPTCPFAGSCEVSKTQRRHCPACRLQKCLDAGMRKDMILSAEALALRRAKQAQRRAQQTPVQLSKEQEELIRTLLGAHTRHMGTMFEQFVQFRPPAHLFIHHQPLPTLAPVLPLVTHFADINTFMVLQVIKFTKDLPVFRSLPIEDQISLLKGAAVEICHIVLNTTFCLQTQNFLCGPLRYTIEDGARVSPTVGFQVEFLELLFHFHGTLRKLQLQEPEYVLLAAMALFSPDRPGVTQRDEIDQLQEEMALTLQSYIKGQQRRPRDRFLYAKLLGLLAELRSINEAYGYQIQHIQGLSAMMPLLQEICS

The target of experiment [4] is X-box-binding protein 1 (Homo sapiens) (UniProt P17861). The experiment can be described thus: ATG_Xbp1_CIS: Attagene CIS-FACTORIAL HepG2 Assay for human X-box Binding Protein 1 (XBP1) (AID 2282972; active = hit-call score of the fitted dose curve at least 0.9, where 1 is the maximum; inactive = score below 0.9). To be noted: HepG2 XBP1 cis-element reporter, Attagene multiplex; actives raise or lower the signal. In a few lines: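 HepG2, transient MRTU transfection (cis-promoter driven), 24 h compound exposure. Total RNA → oligo(dT) RT → PCR → 6-FAM labeling → HpaI cut → CE. Bidirectional fit vs DMSO.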
Sequence of X-box-binding protein 1 (Homo sapiens) (P17861 whole entry, looked up): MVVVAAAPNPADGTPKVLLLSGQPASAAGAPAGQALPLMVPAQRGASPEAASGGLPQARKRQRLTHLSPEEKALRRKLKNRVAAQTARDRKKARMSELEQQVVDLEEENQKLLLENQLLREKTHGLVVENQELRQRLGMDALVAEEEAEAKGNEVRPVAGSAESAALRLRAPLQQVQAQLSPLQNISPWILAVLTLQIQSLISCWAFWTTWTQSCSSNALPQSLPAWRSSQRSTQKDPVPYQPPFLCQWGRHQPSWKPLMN

Experiment [5] can be described thus: ATG_M_19_TRANS: Attagene TRANS-FACTORIAL HepG2 Assay for M19 Transcription Factor (Internal Marker) (AID 2282974). The following applies: HepG2 Attagene TRANS-FACTORIAL M19 internal marker reporter. In a few lines: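 Gain-of-signal in reporter mRNA, relative to DMSO, was scored from capillary electrophoresis fluorescence. HepG2 cells carried transiently transfected multiple reporter transcription units and were incubated with test chemicals for 24 h.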

Experiment [6] in a line: ATG_GAL4_TRANS: Attagene TRANS-FACTORIAL HepG2 Assay for GAL4 (Internal Marker) (AID 2282976). The following applies: HepG2 Attagene TRANS GAL4 internal marker reporter. In outline: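 In transfected human HepG2 liver cells dosed 24 h, GAL4 reporter mRNA serves as a baseline marker. Detection by RT-PCR with fluorescent capillary electrophoresis, activity fitted upward relative to DMSO.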

The target of experiment [7] is Oxysterols receptor LXR-alpha (Homo sapiens) (UniProt Q13133). The experiment can be described thus: ATG_LXRa_TRANS: Attagene TRANS-FACTORIAL HepG2 Assay for human Liver X Receptor alpha (LXRa) (AID 2282980). To be noted: HepG2 Attagene TRANS reporter, LXRa transactivation. In a few lines:
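Chemical-induced reporter mRNA measured by RT-PCR with fluorescent labelling and capillary electrophoresis after 24 h dosing of transiently transfected HepG2 cells expressing exogenous NR-Gal4 chimeras; increases scored against DMSO baseline.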

Experiment [8] has as its target Nuclear receptor subfamily 4 group A member 2 (Homo sapiens) (UniProt P43354). The experiment in a line: ATG_NURR1_TRANS: Attagene TRANS-FACTORIAL HepG2 Assay for human Nuclear Receptor Related Protein 1 (NURR1) (AID 2282985). The following applies: HepG2 Attagene TRANS reporter, mRNA readout. In a few lines:
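Cells: HepG2, transiently transfected. Exposure: 24 h. Detection: fluorescence of labelled RT-PCR products separated by capillary electrophoresis; upward fit versus DMSO.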

The target in experiment [9] is Transcriptional activator Myb (Homo sapiens) (UniProt P10242). The experiment can be described thus: ATG_Myb_CIS: Attagene CIS-FACTORIAL HepG2 Assay for human Myeloblastosis (Myb) Proto-Oncogene Transcription Factor (AID 2282986; active = hit-call score of the fitted dose curve at least 0.9, where 1 is the maximum; inactive = score below 0.9). The following applies: HepG2 Attagene CIS-FACTORIAL Myb reporter transcription; actives raise or lower the signal. In outline: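 Multiplexed cis-reporter system in HepG2: transient transfection, 24 h treatment, mRNA readout by RT-PCR and capillary electrophoresis. Both increases and decreases are scored versus DMSO negative control.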
Sequence of Transcriptional activator Myb (Homo sapiens) (P10242 whole entry, looked up): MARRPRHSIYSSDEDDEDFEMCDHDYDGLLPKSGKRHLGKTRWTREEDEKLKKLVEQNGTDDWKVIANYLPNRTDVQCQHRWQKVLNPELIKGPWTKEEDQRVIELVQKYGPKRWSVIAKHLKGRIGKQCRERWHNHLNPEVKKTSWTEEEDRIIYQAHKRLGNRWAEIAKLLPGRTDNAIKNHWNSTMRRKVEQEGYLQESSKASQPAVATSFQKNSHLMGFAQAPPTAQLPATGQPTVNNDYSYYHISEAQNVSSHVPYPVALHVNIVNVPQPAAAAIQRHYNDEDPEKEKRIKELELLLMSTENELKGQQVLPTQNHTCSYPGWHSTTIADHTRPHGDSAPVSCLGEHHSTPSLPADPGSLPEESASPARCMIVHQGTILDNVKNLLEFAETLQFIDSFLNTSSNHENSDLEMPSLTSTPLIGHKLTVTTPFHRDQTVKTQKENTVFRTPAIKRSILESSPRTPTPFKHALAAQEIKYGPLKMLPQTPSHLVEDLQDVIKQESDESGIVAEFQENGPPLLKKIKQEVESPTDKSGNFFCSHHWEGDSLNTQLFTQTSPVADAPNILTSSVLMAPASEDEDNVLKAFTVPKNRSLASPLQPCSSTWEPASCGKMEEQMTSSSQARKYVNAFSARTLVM

Experiment [10] addresses Nuclear respiratory factor 1 (Homo sapiens) (UniProt Q16656). The experiment can be described thus: ATG_NRF1_CIS: Attagene CIS-FACTORIAL HepG2 Assay for human Nuclear Respiratory Factor 1 (NRF1) Orphan Gene (AID 2282987; active = hit-call score of the fitted dose curve at least 0.9, where 1 is the maximum; inactive = score below 0.9). To be noted: HepG2 NRF1 cis-element reporter, Attagene multiplex; actives raise or lower the signal. In outline: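 Endogenous factor activity was captured via cis-element-driven reporter transcripts in HepG2 cells. Following 24 h chemical treatment, transcripts were quantified by RT-PCR and capillary electrophoresis.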

Experiment [11] addresses Bile acid receptor (Homo sapiens) (UniProt Q96RI1). The experiment in a line: ATG_FXR_TRANS: Attagene TRANS-FACTORIAL HepG2 Assay for Farnesoid X Receptor (FXR) (AID 2282979).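 Note: hits raise reporter mRNA above DMSO so AC50 marks FXR activation.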 The following applies: HepG2 Attagene TRANS FXR-GAL4 reporter transcription. In a few lines:
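Reporter transcripts from transfected HepG2 cells were measured 24 h after dosing, using RT-PCR with capillary electrophoresis of 6-FAM-labelled fragments. The read-out reflects activity of exogenous FXR-Gal4 chimera on GAL4-UAS units, with induction relative to DMSO.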

The target of experiment [12] is Oxysterols receptor LXR-beta (Homo sapiens) (UniProt P55055). The experiment can be described thus: ATG_LXRb_TRANS: Attagene TRANS-FACTORIAL HepG2 Assay for human Liver X Receptor beta (LXRb) (AID 2282981). To be noted: HepG2 Attagene TRANS GAL4-LXRb reporter, mRNA. In outline: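 Cells: HepG2, transiently transfected with GAL4-UAS reporter units plus LXRb-Gal4 fusion. Treatment: 24 h. Detection: reporter mRNA by RT-PCR, 6-FAM labelling, HpaI digestion, capillary electrophoresis.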
Sequence of Oxysterols receptor LXR-beta (Homo sapiens) (P55055 whole entry, looked up, the tested form may be a part): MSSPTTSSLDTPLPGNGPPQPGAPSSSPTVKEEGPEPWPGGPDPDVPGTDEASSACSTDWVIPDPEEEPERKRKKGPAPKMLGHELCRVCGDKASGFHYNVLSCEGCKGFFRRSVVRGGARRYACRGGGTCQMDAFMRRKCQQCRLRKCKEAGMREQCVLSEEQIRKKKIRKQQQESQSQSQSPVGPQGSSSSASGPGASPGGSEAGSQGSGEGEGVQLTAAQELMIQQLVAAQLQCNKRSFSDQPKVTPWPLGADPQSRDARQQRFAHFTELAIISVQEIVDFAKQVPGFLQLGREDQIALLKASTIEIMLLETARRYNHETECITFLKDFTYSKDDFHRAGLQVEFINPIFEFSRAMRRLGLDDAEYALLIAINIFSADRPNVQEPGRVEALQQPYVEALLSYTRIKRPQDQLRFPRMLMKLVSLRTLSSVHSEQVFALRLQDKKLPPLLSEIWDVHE

The target of experiment [13] is Hepatocyte nuclear factor 4-alpha (Homo sapiens) (UniProt P41235). The experiment in a line: ATG_HNF4a_TRANS: Attagene TRANS-FACTORIAL HepG2 Assay for human Hepatocyte Nuclear Factor 4 alpha (HNF4a) (AID 2282982). To be noted: HepG2 HNF4a transactivation reporter, mRNA readout. In a few lines:
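Transfected HepG2 reporter cells are dosed for 24 h; reporter RNA is reverse-transcribed, amplified, fluorescently labelled and HpaI-digested before CE sizing. Positive-direction fit against DMSO.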

Experiment [14] in a line: ATG_M_06_TRANS: Attagene TRANS-FACTORIAL HepG2 Assay for M06 Transcription Factor (Internal Marker) (AID 2282983).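 Note: reporter transcript level by RT-PCR then capillary electrophoresis fluorescence.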 The following applies: HepG2 Attagene TRANS M06 internal marker reporter. In outline:
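Cells: HepG2, transient multi-reporter transfection. Exposure: 24 h. Detection: RT-PCR, 6-FAM labelling, HpaI digestion (2 h, 37 °C), capillary electrophoresis. Baseline: DMSO.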

The nature of experiment [15]: ATG_M_32_TRANS: Attagene TRANS-FACTORIAL HepG2 Assay for M32 Transcription Factor (Internal Marker) (AID 2282984).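 Note: transcript level of a background control reporter unit measured by RT-PCR and capillary electrophoresis.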 To be noted: HepG2 Attagene TRANS M32 internal marker reporter. In outline: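 Using transiently transfected HepG2 cells exposed to test chemicals for 24 h, reporter transcripts are converted to labelled cDNA fragments and quantified by capillary electrophoresis. DMSO defines the activity baseline.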

The target in experiment [16] is Glucocorticoid receptor (Homo sapiens) (UniProt P04150). The experiment in a line: ATG_GR_TRANS: Attagene TRANS-FACTORIAL HepG2 Assay for human Glucocorticoid Receptor (GR) (AID 2282978).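 Note: activators score as hits since higher reporter transcript over DMSO is fitted.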 To be noted: HepG2 Attagene TRANS GR reporter, mRNA transcription. In a few lines: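 HepG2 transient transfection, multiple reporter units, GAL4-UAS under NR-GAL4 chimera control. 24 h treatment. Reporter mRNA by RT-PCR/CE fluorescence, DMSO as negative control.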
Sequence of Glucocorticoid receptor (Homo sapiens) (P04150 whole entry, looked up, the tested form may be a part): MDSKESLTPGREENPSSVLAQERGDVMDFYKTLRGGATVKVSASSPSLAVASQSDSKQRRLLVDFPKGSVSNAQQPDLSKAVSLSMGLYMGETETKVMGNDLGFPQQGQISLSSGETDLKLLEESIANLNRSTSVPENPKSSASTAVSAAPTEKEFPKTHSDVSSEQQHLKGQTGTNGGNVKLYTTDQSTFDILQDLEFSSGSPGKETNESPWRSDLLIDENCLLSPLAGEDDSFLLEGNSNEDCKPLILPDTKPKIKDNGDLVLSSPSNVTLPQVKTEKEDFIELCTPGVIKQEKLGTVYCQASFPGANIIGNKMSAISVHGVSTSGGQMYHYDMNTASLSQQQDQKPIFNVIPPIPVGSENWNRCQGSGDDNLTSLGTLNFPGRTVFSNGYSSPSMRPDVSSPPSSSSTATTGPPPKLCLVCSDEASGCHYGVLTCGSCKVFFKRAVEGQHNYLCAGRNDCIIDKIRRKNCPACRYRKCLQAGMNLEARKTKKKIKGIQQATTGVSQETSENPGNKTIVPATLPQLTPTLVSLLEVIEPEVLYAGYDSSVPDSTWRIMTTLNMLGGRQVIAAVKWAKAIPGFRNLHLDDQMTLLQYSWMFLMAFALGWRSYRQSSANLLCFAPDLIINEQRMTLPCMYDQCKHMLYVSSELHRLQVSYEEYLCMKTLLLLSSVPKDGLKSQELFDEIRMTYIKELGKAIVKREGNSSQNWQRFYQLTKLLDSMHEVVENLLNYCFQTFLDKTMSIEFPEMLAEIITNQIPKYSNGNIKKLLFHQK

The nature of experiment [17]: ATG_VDRE_CIS: Attagene CIS-FACTORIAL HepG2 Assay for human Vitamin D Receptor Element (VDRE) (AID 2282968; active = hit-call score of the fitted dose curve at least 0.9, where 1 is the maximum; inactive = score below 0.9). The following applies: HepG2 VDRE cis-reporter transcription, actives raise or lower the signal. In a few lines:
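In transiently transfected HepG2 liver cells, gain or loss of reporter mRNA after 24 h exposure is scored relative to DMSO, using fluorescence detection by capillary electrophoresis of RT-PCR products.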

Records with an inconclusive call do not appear. The source made the active and inactive calls. Rule for the calls, unless noted: active = hit-call score of the fitted dose curve at least 0.9, where 1 is the maximum; inconclusive = response in the unintended direction; inactive = score below 0.9.

Sequence of Hepatocyte nuclear factor 4-alpha (Homo sapiens) (P41235 whole entry, looked up): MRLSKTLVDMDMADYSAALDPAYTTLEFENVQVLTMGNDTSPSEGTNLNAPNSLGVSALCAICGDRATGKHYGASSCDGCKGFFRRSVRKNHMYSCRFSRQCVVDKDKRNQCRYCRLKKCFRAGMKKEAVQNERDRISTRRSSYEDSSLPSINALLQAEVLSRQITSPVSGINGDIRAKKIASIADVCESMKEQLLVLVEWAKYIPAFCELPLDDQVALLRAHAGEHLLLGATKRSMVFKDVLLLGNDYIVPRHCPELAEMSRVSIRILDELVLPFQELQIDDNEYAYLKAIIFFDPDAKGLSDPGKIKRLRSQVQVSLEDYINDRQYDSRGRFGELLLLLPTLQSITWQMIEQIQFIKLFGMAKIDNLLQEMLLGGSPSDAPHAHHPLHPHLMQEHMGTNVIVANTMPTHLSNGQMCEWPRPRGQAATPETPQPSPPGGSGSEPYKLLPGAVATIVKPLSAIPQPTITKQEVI
Sequence of Bile acid receptor (Homo sapiens) (Q96RI1 whole entry, looked up, the tested form may be a part): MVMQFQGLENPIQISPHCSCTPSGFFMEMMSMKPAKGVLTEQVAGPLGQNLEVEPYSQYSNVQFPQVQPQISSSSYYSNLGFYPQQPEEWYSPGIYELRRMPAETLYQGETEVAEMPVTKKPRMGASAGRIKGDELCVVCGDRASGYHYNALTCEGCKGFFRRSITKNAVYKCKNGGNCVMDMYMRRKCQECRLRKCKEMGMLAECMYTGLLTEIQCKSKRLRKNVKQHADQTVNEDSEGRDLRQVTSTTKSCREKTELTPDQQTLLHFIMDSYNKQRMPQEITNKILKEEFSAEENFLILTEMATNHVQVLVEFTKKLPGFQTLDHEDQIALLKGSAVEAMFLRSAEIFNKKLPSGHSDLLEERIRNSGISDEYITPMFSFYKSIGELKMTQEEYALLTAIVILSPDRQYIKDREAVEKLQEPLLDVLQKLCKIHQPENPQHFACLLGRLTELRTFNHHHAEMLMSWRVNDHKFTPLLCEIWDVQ
Sequence of Nuclear receptor subfamily 4 group A member 2 (Homo sapiens) (P43354 whole entry, looked up): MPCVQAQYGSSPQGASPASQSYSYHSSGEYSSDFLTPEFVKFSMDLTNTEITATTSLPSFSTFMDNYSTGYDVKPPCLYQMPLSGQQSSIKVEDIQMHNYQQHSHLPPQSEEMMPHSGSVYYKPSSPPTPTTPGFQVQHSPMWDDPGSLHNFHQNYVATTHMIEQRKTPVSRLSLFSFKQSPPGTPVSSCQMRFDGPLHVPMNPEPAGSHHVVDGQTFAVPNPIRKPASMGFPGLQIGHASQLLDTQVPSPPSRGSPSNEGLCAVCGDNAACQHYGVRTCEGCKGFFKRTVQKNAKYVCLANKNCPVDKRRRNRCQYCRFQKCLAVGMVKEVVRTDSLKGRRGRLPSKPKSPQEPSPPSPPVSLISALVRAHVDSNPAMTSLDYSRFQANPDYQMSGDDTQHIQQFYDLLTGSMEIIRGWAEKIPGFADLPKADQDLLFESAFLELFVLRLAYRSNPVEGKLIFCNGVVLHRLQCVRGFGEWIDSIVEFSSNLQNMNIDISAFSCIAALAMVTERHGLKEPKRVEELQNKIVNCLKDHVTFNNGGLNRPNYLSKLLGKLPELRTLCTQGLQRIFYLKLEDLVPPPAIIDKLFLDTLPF
Sequence of Nuclear respiratory factor 1 (Homo sapiens) (Q16656 whole entry, looked up): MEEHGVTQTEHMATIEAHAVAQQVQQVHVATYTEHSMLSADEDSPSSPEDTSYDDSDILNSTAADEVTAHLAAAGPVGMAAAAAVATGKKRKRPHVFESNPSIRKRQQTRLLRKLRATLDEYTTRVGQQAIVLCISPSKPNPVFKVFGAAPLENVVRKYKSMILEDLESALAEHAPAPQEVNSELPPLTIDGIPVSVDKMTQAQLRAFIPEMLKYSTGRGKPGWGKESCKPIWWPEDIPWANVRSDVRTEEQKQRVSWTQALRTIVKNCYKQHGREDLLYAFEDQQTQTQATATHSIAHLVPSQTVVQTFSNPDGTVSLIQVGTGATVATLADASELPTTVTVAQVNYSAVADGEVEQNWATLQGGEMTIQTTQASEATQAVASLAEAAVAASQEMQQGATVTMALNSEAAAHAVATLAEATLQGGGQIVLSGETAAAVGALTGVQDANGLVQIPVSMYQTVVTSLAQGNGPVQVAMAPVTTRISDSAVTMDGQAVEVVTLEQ
Sequence of Oxysterols receptor LXR-alpha (Homo sapiens) (Q13133 whole entry, looked up, the tested form may be a part): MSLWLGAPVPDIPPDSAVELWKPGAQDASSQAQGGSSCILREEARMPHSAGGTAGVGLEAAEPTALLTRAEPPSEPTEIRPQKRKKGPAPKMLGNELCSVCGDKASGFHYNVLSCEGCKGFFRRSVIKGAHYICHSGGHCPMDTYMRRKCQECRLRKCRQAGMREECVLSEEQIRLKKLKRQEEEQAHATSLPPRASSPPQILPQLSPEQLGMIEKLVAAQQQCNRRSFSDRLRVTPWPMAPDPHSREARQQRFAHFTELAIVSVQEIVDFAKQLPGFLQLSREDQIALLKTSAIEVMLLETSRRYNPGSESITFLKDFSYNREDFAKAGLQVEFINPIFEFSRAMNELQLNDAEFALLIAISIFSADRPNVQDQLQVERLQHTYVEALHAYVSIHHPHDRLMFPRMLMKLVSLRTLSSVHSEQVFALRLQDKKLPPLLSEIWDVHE

On to `CC(Oc1cc(Cl)ccc1Cl)C(=O)O` (stereo not drawn), for which the compound was classed as inactive in experiment [1], in experiment [2], in experiment [3], in experiment [4], in experiment [5] and in experiment [6]. Moreover, the compound was called inactive in experiment [7], in experiment [8], in [9] and in experiment [10].
Regarding `CC(=O)CC(=O)Nc1ccc(C)cc1C`, the result in experiment [1], in experiment [2], in experiment [4], in experiment [6], in experiment [11] and in experiment [12] was inactive. In addition, the outcome in experiment [13], in experiment [14], in [15], in [9] and in experiment [10] was inactive.
With `CC(CN=Cc1ccccc1O)N=Cc1ccccc1O` (stereo not drawn), the figures for the concentration at half-maximal activity (AC50) in experiment [1] and in experiment [10] were 25.9 µM (active) and 55.3 µM (active), respectively. Besides, the compound was called inactive in [2], in [3], in [4], in experiment [16], in [12] and in [14]. Besides, the result in [15], in [8] and in experiment [9] was inactive.
Regarding `Cc1cc(C)nc(NS(=O)(=O)c2ccc(N)cc2)n1`, the outcome in experiment [1], in [2], in experiment [4], in [16], in experiment [11] and in experiment [12] was inactive. For the same compound, the outcome in [13], in experiment [14], in experiment [15], in experiment [8], in experiment [9] and in [10] was inactive.
On to `COC(=O)Nc1ccc(Cl)c(Cl)c1`, for which the call in experiment [1], in [11], in experiment [12], in [13], in experiment [14] and in experiment [15] was inactive. The result in [10] was inactive. The concentration at half-maximal activity (AC50) in experiment [17] was 43.7 µM (active); in experiment [4], 26.7 µM (active); in experiment [8], 79.9 µM (active).
Regarding `CC1=CC[C@@]23C[C@@H]1C(C)(C)[C@@H]2CC[C@H]3C`, the compound was called inactive in experiment [1], in [3], in [16], in experiment [12], in [14] and in experiment [15]. The call in [8], in [9] and in experiment [10] was inactive.

The values above are taken from PubChem BioAssay (EPA / NIEHS).
